PubChem BioAssay AID493194 (Broad Institute, 2011)
Results with a measured potency or affinity are listed apart. Results filed as inconclusive are left out. The source made the active and inactive calls.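 Rule for the calls: active = a valid curve of falling signal whose half-effect concentration is at most ten times the top tested dose; inconclusive = flat curve at 30 to 70% inhibition, or poor fit; inactive = signal rise, flat within 30%, or potency beyond limit.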

biological target: Scavenger receptor class B member 1 (Mus musculus) (UniProt Q61009); assay: inhibitors of SR-BI mediated HDL lipid uptake, dose response, ldlA[mSR-BI] cells, fluorescence, cherry pick (AID 493194); conditions: CHO ldlA[mSR-BI] DiI-HDL uptake fluorescence, 3 h; series mostly up to 35 µM; activity change, negative = inhibition: at the top concentration;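 note: CHO cells lacking LDL receptor and overexpressing mouse SR-BI; cellular uptake of fluorescently labeled HDL measured as cell fluorescence; 0% = median of neutral control wells and -100% = median of positive control wells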
Sequence (Q61009 whole entry, looked up): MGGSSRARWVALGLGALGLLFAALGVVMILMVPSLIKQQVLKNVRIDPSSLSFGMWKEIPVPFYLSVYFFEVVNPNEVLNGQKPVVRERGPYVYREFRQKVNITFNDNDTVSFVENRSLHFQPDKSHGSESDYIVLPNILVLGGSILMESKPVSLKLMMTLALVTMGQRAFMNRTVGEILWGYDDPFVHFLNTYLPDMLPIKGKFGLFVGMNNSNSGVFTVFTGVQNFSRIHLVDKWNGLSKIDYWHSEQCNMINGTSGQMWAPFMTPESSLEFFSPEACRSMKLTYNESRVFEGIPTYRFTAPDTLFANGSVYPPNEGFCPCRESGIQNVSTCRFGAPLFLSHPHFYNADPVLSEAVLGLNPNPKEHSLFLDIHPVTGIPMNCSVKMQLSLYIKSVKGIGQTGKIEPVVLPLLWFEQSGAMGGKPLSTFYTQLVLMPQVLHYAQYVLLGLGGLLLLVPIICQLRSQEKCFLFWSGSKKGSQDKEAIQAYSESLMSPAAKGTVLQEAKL

| SMILES | activity change, negative = inhibition |
| --- | --- |
| COc1ccc(N2CC(C(=O)NCCC3=CCCCC3)CC2=O)c(OC)c1 (stereo unspecified) | -27.6% (inactive) |
| Cc1ccccc1C(=O)N1CCc2cc(-c3nc(NC(=O)Cc4ccc5c(c4)OCO5)sc3C)ccc21 | 2.62% (inactive) |
| N#Cc1ccc(C(=O)N2CCC3CC2c2cc(-c4ccccc4)ccc23)cc1 (stereo unspecified) | 16.1% (inactive) |
| Cc1ccc(-c2cc(C(F)F)n3ncc(C(=O)N4CCN(c5cccc(C)c5C)CC4)c3n2)cc1 | 10.1% (inactive) |
| CCNC(=O)c1c(NC(=O)c2cc(-c3cc(C)cc(C)c3O)n[nH]2)sc2c1CCCC2 | -29.5% (inactive) |
| Cc1ccc(-c2csc(N3CCN(c4ccc5nc(-c6ccncc6)n(CCN6CCCCC6)c5c4)CC3)n2)cc1 | -21.8% (inactive) |
| Cc1c(C(=O)CN2CCCC(C)(C)C2)c2ccccc2n1C | 34.2% (inactive) |
| COC(=O)C1C(=O)c2c([nH]c(C(=O)OC3CCCC3C)c2C)CC1C (stereo unspecified) | 10.7% (inactive) |
| Cc1ccc(C(=O)COc2cc(O)c3c(=O)cc(-c4ccccc4)oc3c2)cc1 | 5.32% (inactive) |
| CCOC(=O)C(=O)Nc1nc(-c2ccc3c(c2)CCN3C(=O)C2CC2)c(C)s1 | -2.46% (inactive) |
| O=C(C[C@H]1C/C=C\CCC(=O)OC[C@H]2CCCN2C1=O)NCCO | 127% (inactive) |
| COc1ccc(C(=O)CSc2nnc(CNC(=O)c3ccc(S(=O)(=O)N(C)C)cc3)o2)cc1 | -22.2% (inactive) |
| Cc1ccc(-c2cc(-c3ccc(C)cc3O)[nH]n2)cc1 | -5.14% (inactive) |
| O=C(CN1CCOCC1)Nc1nc(-c2ccc3c(c2)CCN3S(=O)(=O)c2ccccc2)cs1 | 118% (inactive) |
| COc1ccccc1NC(=O)CN1CCN(CC(=O)Nc2ccc(OCc3ccccc3)cc2)CC1 | 21.2% (inactive) |
| Oc1ccc(/C=C/c2nc(-c3ccccc3O)n(-c3ccccc3)n2)cc1 | 1.35% (inactive) |
